From the supplement of paper PMC13380429

Test system: Vero E6 infected with SARS-CoV-2
Assay: morphology score (similarity to uninfected cells); higher = more like uninfected cells
Details: 24 h

Row | SMILES | morphology score
1 | CN(C)C(=O)Nc1cccc(-c2ccc(N(C)C)cc2)c1 [atglistatin] (10 µM) | 0.11
2 | COc1ccc(C2(O)CCC(N3CC[C@@H](NC(=O)CNC(=O)c4cccc(C(F)(F)F)c4)C3)CC2)cn1 (stereo partly drawn) (10 µM) | -0.0197
3 | CCC(CC)COC(=O)[C@H](C)N[P@](=O)(OC[C@H]1O[C@@](C#N)(c2ccc3c(N)ncnn23)[C@H](O)[C@@H]1O)Oc1ccccc1 [Remdesivir] (10 µM) | 0.761
4 | Cc1c(O)c(=O)n(-c2ccccc2)n1C [4-hydroxy-phenazone] (10 µM) | -0.0731
5 | CCN(CC)CCNC(=O)c1cc(Cl)c(N)cc1OC [metoclopramide] (10 µM) | -0.00451
6 | Cn1c(=O)c2[nH]c(Br)nc2n(C)c1=O [pamabrom] (10 µM) | 0.0536
7 | CC(C)(C(=O)O)c1ccc(C(=O)CCCN2CCC(OC(c3ccccc3)c3ccccc3)CC2)cc1 [carebastine] (10 µM) | 0.0702
8 | Cc1cn([C@@H]2C[C@@H](O)[C@H](CO)O2)c(=O)[nH]c1=O [telbivudine] (10 µM) | -0.036
9 | O=C(CCCCCCCn1cc(-c2cccnc2)nn1)Nc1ccccc1-c1ccccc1 (0.833333 µM) | -0.143
10 | CO/N=C(\C(=O)N[C@@H]1C(=O)N2C(C(=O)OCOC(=O)C(C)(C)C)=C(C)CS[C@H]12)c1csc(N)n1 [cefetamet-pivoxil] (10 µM) | 0.225
11 | O=C(O)c1ccccc1Nc1cccc(OCc2ccc3ccccc3n2)c1 (10 µM) | 0.0319
12 | Cn1cc(-c2ccc(S(=O)(=O)n3ccc(/C=C/C(=O)Nc4ccccc4N)c3)cc2)cn1 (10 µM) | -0.0742
13 | C[N+]1(C)CCC(OC(=O)C(O)(c2ccccc2)C2CCCC2)C1 (stereo not drawn) [glycopyrrolate] (10 µM) | 0.122
14 | N#CC(c1ccnc(OCc2ccc(CN3CCOCC3)cc2)n1)c1nc2ccccc2s1 (stereo not drawn) (10 µM) | 0.195
15 | CN1CCN(Cc2ccc(Nc3ncc(Cl)c(Nc4ccccc4S(=O)(=O)N(C)C)n3)cc2)CC1 (10 µM) | -0.145
16 | CC1(C)O[C@@H]2[C@@H](CO[C@@]3(COS(N)(=O)=O)OC(C)(C)O[C@@H]23)O1 [topiramate] (10 µM) | 0.00625
17 | N=C(C[C@@H](O)COc1ccccc1-c1ccccc1)N1CCCCC1 (10 µM) | 0.0845
18 | c1ccc(-c2ccc(C(c3ccccc3)n3ccnc3)cc2)cc1 (stereo not drawn) [bifonazole] (10 µM) | 0.407
19 | CCCn1c(=O)c2nc(-c3ccccc3)[nH]c2n(CCC)c1=O [1,3-dipropyl-8-phenylxanthine] (10 µM) | 0.102
20 | CCCCCCN(CCCCCC)C(=O)Cc1c(-c2ccc(Cl)cc2)[nH]c2ccc(Cl)cc12 (10 µM) | -0.00824
21 | N#CC(C#N)=Cc1ccc(O)c(O)c1 [tyrphostin-AG-18] (10 µM) | 0.204
22 | CS(=O)(=O)c1cc(F)cc2c3c(n(Cc4ccc(Cl)cc4)c12)[C@@H](CC(=O)O)CC3 [laropiprant] (10 µM) | 0.0115
23 | O=C1CCCCCCCCCCCCCCO1 [oxacyclohexadecan-2-one] (10 µM) | -0.0503
24 | C#C[C@]1(O)CC[C@H]2[C@@H]3CCc4cc(OC5CCCC5)ccc4[C@H]3CC[C@@]21C [quinestrol] (10 µM) | -0.0318
25 | CN1[C@@H]2CC[C@H]1C[C@@H](OC(=O)N1Cc3ccccc3NC1=O)C2 (10 µM) | 0.0635
26 | Clc1ccc(COC(Cn2ccnc2)c2ccc(Cl)cc2Cl)cc1 (stereo not drawn) [econazole] (10 µM) | -0.225
27 | CC(C)(O)CS(=O)(=O)Nc1ccc2c(c1)CCN(C(=O)COc1cccnc1)C2 [Nampt-IN-1] (10 µM) | -0.0571
28 | CCCCOc1c(C(=O)c2c(F)cc(C)cc2F)c[nH]c2nncc1-2 (10 µM) | 0.383
